According to PubChem BioAssay (NCATS):
Records with an inconclusive call do not appear. Calls of active or inactive are those of the source. Calls come from the whole dose curve; as a rule, active = well fitted curve in the direction sought with a large enough effect; inconclusive = small, poorly fitted or top-dose-only effect, or another doubt; inactive = no such curve, though single readings can be large; an effect the other way counts as inactive or inconclusive.

Legend:
[1] = target: Rap guanine nucleotide exchange factor 3 (Homo sapiens) (UniProt O95398); test: Confirmatory qHTS for antagonist of cAMP-regulated guanine nucleotide exchange factor 3 (EPAC1) (AID 1645880); conditions: EPAC1 Rap1B-BODIPY-GDP exchange, fluorescence; series mostly up to 115 µM; note: nearly all actives have a fitted effect of over 55% in size; note: potency is the fitted concentration of half-maximal effect
Procedure, shortened: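 Nucleotide exchange uses 100 nM EPAC1, 250 nM RAP1B-BODIPY-GDP and 50 uM GDP, with compounds in a concentration-titration series. After 5 min at room temperature, fluorescence (480 nm ex/540 nm em) is read every 5 min for 30 min. Data are normalized to control ATA and DMSO.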

[2] = target: Rap guanine nucleotide exchange factor 3 (Homo sapiens) (UniProt O95398); test: Confirmatory qHTS for agonist of cAMP-regulated guanine nucleotide exchange factor 3 (EPAC1) (AID 1645881); conditions: EPAC1 Rap1B BODIPY-GDP exchange fluorescence; series mostly up to 154 µM;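 note: EPAC1 catalysed release of BODIPY-GDP from Rap1B seen as fluorescence loss; 100% = effect of cAMP agonist control; nearly all actives have a fitted effect of over 75% in size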
[3] = target: Rap guanine nucleotide exchange factor 4 (Homo sapiens) (UniProt Q8WZA2); test: Confirmatory qHTS for agonist of cAMP-regulated guanine nucleotide exchange factor 4 (EPAC2) (AID 1645884); conditions: EPAC2 GEF activity, Rap1B-BODIPY-GDP fluorescence; series mostly up to 154 µM;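 note: nucleotide exchange releases bodipy-GDP from Rap1 and this lowers its fluorescence; % is set by controls: 0 for no effect and ±100 for the full control effect; nearly all actives have a fitted effect of over 65% in size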
[4] = target: Rap guanine nucleotide exchange factor 4 (Homo sapiens) (UniProt Q8WZA2); test: Confirmatory qHTS for antagonist of cAMP-regulated guanine nucleotide exchange factor 4 (EPAC2) (AID 1645885); conditions: EPAC2 Rap1B-BODIPY-GDP exchange fluorescence, biochemical; series mostly up to 12.7 µM; note: nearly all actives have a fitted effect of over 25% in size; note: potency is the fitted concentration of half-maximal effect; for activity change, negative = inhibition: % is set by controls: 0 for no effect and ±100 for the full control effect
[5] = target: Rap guanine nucleotide exchange factor 3 (Homo sapiens) (UniProt O95398); test: Counterscreen qHTS for antagonist of cAMP-regulated guanine nucleotide exchange factor 3 (EPAC1) (AID 1645888); conditions: Rap1B-BODIPY-GDP nucleotide exchange, fluorescence; series mostly up to 154 µM;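 note: fluorescence loss as bound BODIPY-GDP is released from Rap1B; % of control where 0% means no effect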
Procedure, shortened: (§1)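 Rap1B–BODIPY-GDP (250 nM) with 50 uM GDP; compounds pin-transferred to 9.74 nM–152 uM final (activator) or from 7.32 nM upwards (inhibitor). Fluorescence Ex/Em 480/540 nm read at 5 and 30 min, then after adding cAMP or buffer, at room temperature.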

[6] = target: Rap guanine nucleotide exchange factor 3 (Homo sapiens) (UniProt O95398); test: Counterscreen qHTS for agonist of cAMP-regulated guanine nucleotide exchange factor 3 (EPAC1) (AID 1645889); conditions: EPAC1 Rap1B-BODIPY-GDP exchange, fluorescence; series mostly up to 154 µM; note: % of control where 0% means no effect; nearly all actives have a fitted effect of over 40% in size
Procedure, shortened: as §1

Chain of Rap guanine nucleotide exchange factor 3 (Homo sapiens) (O95398 whole entry, looked up): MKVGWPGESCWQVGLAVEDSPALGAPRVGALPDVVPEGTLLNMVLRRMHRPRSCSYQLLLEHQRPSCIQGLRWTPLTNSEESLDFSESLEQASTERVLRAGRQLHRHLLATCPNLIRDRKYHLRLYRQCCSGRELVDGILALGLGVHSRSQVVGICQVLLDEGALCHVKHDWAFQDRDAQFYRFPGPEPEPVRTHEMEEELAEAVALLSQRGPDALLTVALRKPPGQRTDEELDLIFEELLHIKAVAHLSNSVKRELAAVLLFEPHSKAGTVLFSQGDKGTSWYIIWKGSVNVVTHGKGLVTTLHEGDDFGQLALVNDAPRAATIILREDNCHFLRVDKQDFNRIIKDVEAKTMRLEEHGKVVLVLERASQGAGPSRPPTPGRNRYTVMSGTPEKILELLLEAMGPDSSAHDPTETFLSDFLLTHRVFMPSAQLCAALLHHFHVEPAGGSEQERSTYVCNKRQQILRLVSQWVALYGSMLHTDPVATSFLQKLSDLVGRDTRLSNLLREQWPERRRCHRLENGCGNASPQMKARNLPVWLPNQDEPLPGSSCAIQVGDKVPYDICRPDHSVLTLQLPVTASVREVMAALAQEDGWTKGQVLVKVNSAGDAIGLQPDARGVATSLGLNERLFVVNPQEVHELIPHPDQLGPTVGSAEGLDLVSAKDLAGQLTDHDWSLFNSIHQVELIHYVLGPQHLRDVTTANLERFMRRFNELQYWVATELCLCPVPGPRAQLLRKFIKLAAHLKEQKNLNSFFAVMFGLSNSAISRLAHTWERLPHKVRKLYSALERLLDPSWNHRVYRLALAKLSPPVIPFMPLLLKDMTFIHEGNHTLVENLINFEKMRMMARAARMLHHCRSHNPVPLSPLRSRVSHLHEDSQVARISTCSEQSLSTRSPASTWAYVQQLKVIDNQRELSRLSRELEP
Chain of Rap guanine nucleotide exchange factor 4 (Homo sapiens) (Q8WZA2 whole entry, looked up): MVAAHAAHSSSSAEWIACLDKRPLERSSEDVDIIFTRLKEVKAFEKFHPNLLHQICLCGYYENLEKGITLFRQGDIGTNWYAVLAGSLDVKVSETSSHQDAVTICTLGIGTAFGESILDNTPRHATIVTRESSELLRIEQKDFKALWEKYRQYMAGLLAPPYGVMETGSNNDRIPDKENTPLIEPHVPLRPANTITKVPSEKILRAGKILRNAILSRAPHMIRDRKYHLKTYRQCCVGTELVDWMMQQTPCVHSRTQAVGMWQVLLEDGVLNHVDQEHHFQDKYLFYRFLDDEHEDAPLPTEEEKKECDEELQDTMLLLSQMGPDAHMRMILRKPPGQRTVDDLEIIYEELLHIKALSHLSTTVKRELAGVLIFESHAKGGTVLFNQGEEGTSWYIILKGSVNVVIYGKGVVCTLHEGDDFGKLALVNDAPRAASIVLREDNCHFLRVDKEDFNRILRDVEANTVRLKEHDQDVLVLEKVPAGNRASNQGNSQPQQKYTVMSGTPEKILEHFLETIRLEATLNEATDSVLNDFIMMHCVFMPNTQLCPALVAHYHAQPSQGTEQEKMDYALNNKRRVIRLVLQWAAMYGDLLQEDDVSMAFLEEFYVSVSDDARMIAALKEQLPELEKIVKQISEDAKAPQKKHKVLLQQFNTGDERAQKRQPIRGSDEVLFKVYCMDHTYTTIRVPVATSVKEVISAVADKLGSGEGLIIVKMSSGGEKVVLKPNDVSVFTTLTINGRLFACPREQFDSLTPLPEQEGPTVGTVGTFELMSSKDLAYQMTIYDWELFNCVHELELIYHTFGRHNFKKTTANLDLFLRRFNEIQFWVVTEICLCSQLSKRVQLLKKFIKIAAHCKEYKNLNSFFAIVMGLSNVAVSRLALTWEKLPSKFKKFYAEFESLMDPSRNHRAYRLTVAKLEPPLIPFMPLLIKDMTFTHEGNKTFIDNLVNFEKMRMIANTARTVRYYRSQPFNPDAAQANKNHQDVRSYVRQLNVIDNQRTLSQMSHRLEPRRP

Cc1ccc(O)c(N=Cc2cc(Cc3ccccc3)cc([N+](=O)[O-])c2O)c1
active: Potency [1] 33.8 µM | Potency [4] 47.8 µM
inactive: Potency [2] | Potency [3] | Potency [5]

CCCc1cc(C(=O)Nc2ccccc2SC)no1
inactive: Potency [1] | Potency [2] | Potency [3] | Potency [4] | Potency [5]

Cc1ccc2oc(=O)c3cnn(CC(=O)NCCCOC(C)C)c3c2c1
inactive: Potency [1] | Potency [2] | Potency [3] | Potency [4] | Potency [5]

COc1ccc(C(=O)c2ccc(OC)c(OC)c2OC)cc1
inactive: Potency [1] | Potency [2] | Potency [3] | Potency [5]
active: Potency [4] 7.57 µM

CN(C)C(=O)CCc1ccc2c3c([nH]c2c1)[C@]1(C)[C@@H](C(=O)N2CCCCC2)C[C@H](CC(=O)NCCc2ccccn2)C(=O)N1CC3
inactive: Potency [1] | Potency [2] | activation [3] -3.15% [at 17.1 µM, percent relative to cAMP agonist control] | Potency [4] | activity change, negative = inhibition [5] -16% [at 30.8 µM]

COc1cccc(/C=C2\SC(=S)N(C(Cc3ccccc3)C(=O)O)C2=O)c1 (stereo unspecified)
active: Potency [1] 47.8 µM
inactive: Potency [2] | Potency [3] | Potency [4] | Potency [5] | Potency [6]

COC(=O)CSc1nc(C)cc(Oc2ccccc2)n1
inactive: Potency [1] | Potency [2] | Potency [3] | Potency [4] | Potency [5] | Potency [6]

Cc1nn(-c2ccccc2)c(C)c1NC(=O)COC(=O)Cc1cccc(C(F)(F)F)c1
inactive: Potency [1] | Potency [2] | Potency [3] | Potency [4] | Potency [5]

O=C(CSc1nnc(SCc2ccccc2)s1)N/N=C/C=C\c1ccco1
inactive: Potency [2] | Potency [3] | Potency [4] | Potency [5]
active: Potency [1] 42.6 µM

COc1ccc(S(=O)(=O)N2CCCC2)cc1C(C)C
inactive: Potency [1] | Potency [2] | activation [3] -3.36% [at 17.1 µM, percent relative to cAMP agonist control] | Potency [4] | activity change, negative = inhibition [5] -3.04% [at 30.8 µM] | activation [6] 2.24% [at 30.8 µM]

COc1ccc(C(=O)NCCONC(=O)c2ccc(OC)cc2)cc1
inactive: Potency [1] | Potency [2] | Potency [3] | Potency [4] | Potency [5] | Potency [6]

Cc1ccccc1CN1C(=O)c2ccccc2Sc2ccc(C(=O)O)cc21
inactive: Potency [1] | Potency [2] | Potency [3] | Potency [4] | Potency [5] | Potency [6]

O=C1c2ccccc2C(=O)N1c1nc(-c2cccs2)cs1
active: Potency [1] 4.78 µM | Potency [4] 60.1 µM
inactive: Potency [2] | Potency [3] | Potency [5] | Potency [6]

CCCCCCNC(=O)c1cc(-c2ccco2)nc2ccccc12
active: Potency [1] 22.4 µM
inactive: Potency [2] | activation [3] 3.51% [at 17.1 µM, percent relative to cAMP agonist control] | Potency [4] | activity change, negative = inhibition [5] -13.3% [at 30.8 µM] | activation [6] 27.4% [at 30.8 µM]

CC1(C)Cc2ccccc2-c2nnc(-c3ccc4ccccc4n3)n21
inactive: Potency [1] | Potency [2] | Potency [3] | Potency [4] | Potency [5] | Potency [6]

COc1cc2ccccc2cc1C(=O)N1CC(C)CC(C)C1 (stereo unspecified)
inactive: Potency [1] | Potency [2] | activation [3] 1.37% [at 17.1 µM, percent relative to cAMP agonist control] | Potency [4] | activity change, negative = inhibition [5] 1.39% [at 30.8 µM] | activation [6] 27.4% [at 30.8 µM]

COc1ccc(CNc2cccnc2)c(OC)c1OC
inactive: Potency [1] | Potency [2] | activation [3] -6.76% [at 17.1 µM, percent relative to cAMP agonist control] | Potency [4] | activity change, negative = inhibition [5] -16% [at 30.8 µM] | activation [6] 15.5% [at 30.8 µM]

COc1ccc(-c2nnc(SCC(=O)c3ccco3)n2-c2ccccc2)cc1
inactive: Potency [1] | Potency [2] | activation [3] 3.77% [at 17.1 µM, percent relative to cAMP agonist control] | Potency [4] | activity change, negative = inhibition [5] -13.6% [at 30.8 µM] | activation [6] 4.19% [at 30.8 µM]

CCCCn1c(N)c(N(CC(C)C)C(=O)C2CCN(S(=O)(=O)c3ccc(C)c(C)c3)CC2)c(=O)[nH]c1=O
inactive: Potency [1] | Potency [2] | Potency [3] | Potency [4] | Potency [5] | Potency [6]

CCC(C(=O)NCc1ccc(OC)c(OC)c1)n1nc(C)c2c(C)n(-c3ccc(C)cc3)nc2c1=O (stereo unspecified)
inactive: Potency [1] | Potency [2] | Potency [3] | outcome [4] inactive [at 12.7 µM] | Potency [5] | Potency [6]

CC(C)(C)c1ccc(CC(=O)N2CCC2(C)C(=O)NS(=O)(=O)c2ccccc2)cc1 (stereo unspecified)
inactive: Potency [1] | Potency [2] | activation [3] 0.17% [at 17.1 µM, percent relative to cAMP agonist control] | Potency [4] | activity change, negative = inhibition [5] -2% [at 30.8 µM] | activation [6] 19.6% [at 30.8 µM]

CC(=O)Nc1ccc(Nc2nc3ccccc3nc2NS(=O)(=O)c2ccc(Cl)c([N+](=O)[O-])c2)cc1
active: Potency [1] 50.1 µM
inactive: Potency [2] | activation [3] -3.97% [at 17.1 µM, percent relative to cAMP agonist control] | Potency [4] | activity change, negative = inhibition [5] -36.3% [at 30.8 µM] | activation [6] 21.8% [at 30.8 µM]

COC(=O)C(CC(=O)c1ccc(C)cc1)n1cccn1 (stereo unspecified)
inactive: Potency [1] | Potency [2] | Potency [3] | Potency [4] | Potency [5] | Potency [6]

CCOc1cc(/C=C2\C(=N)N3N=C(S(=O)(=O)CC)SC3=NC2=O)ccc1OC(=O)c1ccco1
inactive: Potency [2] | Potency [3] | Potency [4] | Potency [5] | Potency [6]
active: Potency [1] 30.1 µM

COc1ccc(C(C)=O)cc1COc1ccc(F)cc1
inactive: Potency [1] | Potency [2] | activation [3] 4.69% [at 17.1 µM, percent relative to cAMP agonist control] | Potency [4] | activity change, negative = inhibition [5] 5.38% [at 30.8 µM] | activation [6] 4.32% [at 30.8 µM]

O=C(COc1ccc2ccccc2c1)Nc1cccc(C(=O)Nc2ccccc2C(=O)O)c1
active: Potency [1] 33.8 µM | Potency [4] 47.8 µM
inactive: Potency [2] | Potency [3] | Potency [5] | Potency [6]

CCCCOC(=O)CSc1nnc(-c2ccc(Cl)cc2Cl)o1
inactive: Potency [1] | Potency [2] | activation [3] 5.42% [at 17.1 µM, percent relative to cAMP agonist control] | Potency [4] | activity change, negative = inhibition [5] -4.49% [at 30.8 µM] | activation [6] 14.1% [at 30.8 µM]

CCOC(=O)C1=C(C)OC(N)=C(C#N)C1c1ccc(OC)c(CSc2ccccn2)c1 (stereo unspecified)
inactive: Potency [1] | Potency [2] | activation [3] 7.18% [at 17.1 µM, percent relative to cAMP agonist control] | Potency [4] | activity change, negative = inhibition [5] -6.88% [at 30.8 µM] | activation [6] 28.3% [at 30.8 µM]
